Assay [1] in a line: qHTS RealTime-Glo MT Cell Viability Assay in HEK293 cells - 0 hour (AID 1224880). Also: top concentration of the series differs between compounds; % is scaled to controls: 0 for no effect and ±100 for the full control effect; nearly all actives have a fitted effect of over 45% in size. Summed up: (§1)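 600 cells/well were plated with the nonlytic NanoLuc/prosubstrate reagent, pre-incubated 5 h, then given 23 nL of compound in DMSO. Incubation at 37 C for 40 h, with luminescence from viable-cell-reduced substrate read repeatedly from 0 h.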
The nature of assay [2]: A CellTox Green Cytotoxicity Assay to monitor cytotoxicity in HEK293 cells - 32 hour (AID 1224881). Also: nearly all actives have a fitted effect of over 40% in size. Also: potency is read from the fitted curve at half-maximal effect. As to cytotoxicity increase: % is scaled to controls: 0 for no effect and ±100 for the full control effect. A digest of the protocol: (§2)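 HEK293 cells, 600/well, were preincubated 5 hours and then exposed to compounds at 37 C for up to 40 hours. A cell-impermeant cyanine dye staining dead-cell DNA was read by fluorescence at 0, 8, 16, 24, 32 and 40 h time points.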
Assay [3] in a line: A CellTox Green Cytotoxicity Assay to monitor cytotoxicity in HepG2 cells - 0 hour (AID 1224882). Also: % is scaled to controls: 0 for no effect and ±100 for the full control effect; nearly all actives have a fitted effect of over 35% in size. A digest of the protocol: (§3)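 HepG2 cells, 600/well, preincubated 5 h with CellTox Green dye, then exposed to Tox21 compounds in DMSO at 37 C for up to 40 h. Dead-cell DNA fluorescence read at the indicated time point.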
A short description of assay [4]: A CellTox Green Cytotoxicity Assay to monitor cytotoxicity in HEK293 cells - 8 hour (AID 1224884). Also: nearly all actives have a fitted effect of over 35% in size. Also: potency is read from the fitted curve at half-maximal effect. As to cytotoxicity increase: % is scaled to controls: 0 for no effect and ±100 for the full control effect. A digest of the protocol:
as §2

The nature of assay [5]: qHTS RealTime-Glo MT Cell Viability Assay in HepG2 cells - 16 hour (AID 1224885). Also: % is scaled to controls: 0 for no effect and ±100 for the full control effect; nearly all actives have a fitted effect of over 50% in size. A digest of the protocol: (§4)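 Compound treatment began 5 h after plating HepG2 cells (600/well) with NanoLuc luciferase and prosubstrate. Plates stayed at 37 C for 40 h; luminescence was captured at six time points, 0 h through 40 h.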
Assay [6] is described as follows: qHTS RealTime-Glo MT Cell Viability Assay in HEK293 cells - 24 hour (AID 1224886). Also: nearly all actives have a fitted effect of over 50% in size. Also: potency is read from the fitted curve at half-maximal effect. As to activity change, negative = cytotoxicity: top concentration of the series differs between compounds; % is scaled to controls: 0 for no effect and ±100 for the full control effect. Summed up: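 Quantitative high-throughput screen of the Tox21 10K library in HEK293: cells and RealTime-Glo reagents plated together, compound added at 5 h, luminescence monitored through 40 h at 37 C.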
Assay [7] in a line: qHTS RealTime-Glo MT Cell Viability Assay in HEK293 cells - 8 hour (AID 1224887). Also: nearly all actives have a fitted effect of over 50% in size. Also: potency is read from the fitted curve at half-maximal effect. As to activity change, negative = cytotoxicity: top concentration of the series differs between compounds; % is scaled to controls: 0 for no effect and ±100 for the full control effect. Summed up:
as §1

The nature of assay [8]: A CellTox Green Cytotoxicity Assay to monitor cytotoxicity in HEK293 cells - 16 hour (AID 1224888). Also: nearly all actives have a fitted effect of over 35% in size. Also: potency is read from the fitted curve at half-maximal effect. Summed up:
as §2

Assay [9] is described as follows: qHTS RealTime-Glo MT Cell Viability Assay in HepG2 cells - 0 hour (AID 1224889). Also: nearly all actives have a fitted effect of over 50% in size. Also: potency is read from the fitted curve at half-maximal effect. Summed up: as §4
Assay [10] is described as follows: A CellTox Green Cytotoxicity Assay to monitor cytotoxicity in HepG2 cells - 32 hour (AID 1224883). A digest of the protocol: as §3

Molecules are shown by their SMILES. Values without a mark were called inactive. Inconclusive results are not listed. Active and inactive are the calls of the source. Calls follow the shape of the dose curve; as a rule, active = well fitted curve in the direction sought with a large enough effect in the repeat runs; inconclusive = weak or mixed curves; inactive = no such curve, though single readings can be large; an effect the other way counts as inactive or inconclusive.

`COc1ccc([C@@H]2Sc3ccccc3NC(=O)[C@@H]2O)cc1`: the Potency entry in [1], in assay [2], in assay [3], in assay [4], in assay [5] and in [6] was “inactive” throughout. Besides, the Potency entry in assay [7], in assay [8] and in assay [9] was “inactive” in each case.

With `CCc1cccc(N(C)C(N)=Nc2cccc3ccccc23)c1`, the Potency result in assay [1], in [2], in assay [3], in assay [4], in assay [5] and in [6] was “inactive” each time. Further, the Potency result in assay [7], in [8] and in [9] was “inactive” each time.

`Cc1c(C(=O)NN2CCCCC2)nn(-c2ccc(Cl)cc2Cl)c1-c1ccc(Cl)cc1`: the Potency entry in [1], in [2], in [3], in assay [4], in [5] and in [8] was “inactive” each time. In assay [9], the Potency entry is “inactive”.

Take `CC(C)CCCCCOC(=O)CCCCC(=O)OCCCCCC(C)C`: the Potency entry in assay [1], in [2], in assay [3], in assay [4], in [5] and in assay [6] was “inactive” in each case. In addition, the Potency entry in [7], in assay [8] and in assay [9] was “inactive” each time.

Regarding `Cc1occc1C(=O)Nc1ccc(C(=O)N2CCC(F)(F)/C(=C\C(=O)N3CCC(N4CCCCC4)CC3)c3ccccc32)cc1`, the Potency result in [1], in [2], in assay [3], in assay [4], in assay [5] and in assay [8] was “inactive” in each case. For the same molecule, the Potency entry in [9] was “inactive”. The Potency in [6] was 5.43 µM (active).

Take `COc1cc2[nH]c(=O)[nH]c(=O)c2cc1OC`: the Potency entry in assay [1], in assay [2], in [3], in [4], in [5] and in assay [6] was “inactive” in each case. Further, the Potency entry in assay [7], in assay [8] and in assay [9] was “inactive” each time.

Turning to `N#C/C(=C1/SC[C@@H](c2ccc(Cl)cc2Cl)S1)n1ccnc1`, the Potency entry in assay [1], in [2], in assay [3], in assay [4], in assay [6] and in [8] was “inactive” in each case. For the same molecule, in assay [9], the Potency entry was “inactive”.

As to `CC(=O)[C@H]1CC[C@H]2[C@@H]3C=CC4=CC(=O)CC[C@@]4(C)[C@@H]3CC[C@]12C`, the Potency entry in assay [1], in [2], in assay [3], in assay [4], in assay [5] and in assay [7] was “inactive” each time. The Potency result in assay [8] and in [9] was “inactive” each time.

Consider `COC(=O)Nc1nc2ccc(C(=O)c3cccs3)cc2[nH]1`, for which the Potency result in assay [1], in [2], in [3], in assay [4], in assay [5] and in assay [8] was “inactive” in each case. For the same molecule, the Potency entry in [9] was “inactive”.

For the molecule `CCCCC(=O)O[C@]1(C(=O)CO)[C@@H](C)C[C@H]2[C@@H]3CCC4=CC(=O)C=C[C@]4(C)[C@@]3(F)[C@@H](O)C[C@@]21C`, the Potency entry in [1], in assay [2], in [3], in assay [4] and in assay [8] was “inactive” throughout. The Potency in [9] is 21.9 µM (active).

Regarding `Fc1ccccc1[C@@H](F)COC1CCC(Nc2ncnc3[nH]ncc23)CC1` (stereo partly specified), the Potency result in assay [1], in assay [2], in [3], in assay [4], in assay [5] and in assay [8] was “inactive” in each case. In addition, the Potency in assay [6] was 21.9 µM (active).

`CCOC(=O)c1ccccc1OC`: the Potency result in assay [1], in [2], in [3], in assay [4], in assay [5] and in [6] was “inactive” throughout. Further, the Potency entry in assay [7], in assay [8] and in assay [9] was “inactive” throughout.

Regarding `O=C(CCCN1CCC(O)(c2ccc(Br)cc2)CC1)c1ccc(F)cc1`, the Potency entry in assay [1], in assay [2], in assay [3], in [4], in [5] and in assay [8] was “inactive” each time. Also, the Potency result in assay [9] is “inactive”. For the same molecule, the Potency is 10.7 µM (active) in assay [6] and 8.49 µM (active) in assay [7].

As to `NC(=O)Nc1ccc(Cl)cc1`, the Potency entry in assay [1], in assay [2], in assay [4], in [5], in [6] and in [7] was “inactive” throughout. Further, the Potency result in assay [8] and in [9] was “inactive” each time.

Consider `Cc1oncc1C(=O)Nc1ccc(C(F)(F)F)cc1`, for which the Potency result in assay [1], in assay [2], in assay [3], in assay [4], in [5] and in [6] was “inactive” each time. Further, the Potency result in [7], in assay [8] and in assay [9] was “inactive” throughout.

As to `Nc1ccc(Cl)cc1[N+](=O)[O-]`, the Potency result in assay [1], in assay [2], in assay [3], in assay [4], in [5] and in [6] was “inactive” each time. Also, the Potency entry in [7], in assay [8] and in [9] was “inactive” in each case.

Take `CO[C@H]1O[C@H](CO)[C@@H](O)[C@H](O)[C@H]1O`: the Potency entry in [1], in assay [2], in assay [3], in [4], in assay [5] and in assay [6] was “inactive” in each case. Also, the Potency result in assay [7], in [8] and in assay [9] was “inactive” in each case.

With `[O]=[Bi]`, the activity change, negative = cytotoxicity in assay [1] was 1.4% [at 6.97 µM]; in assay [6], 5.04% [at 6.97 µM]; in [7], 1.28% [at 6.97 µM]; in assay [9], 1.28% [at 6.97 µM]. Moreover, the cytotoxicity increase in assay [2] is -0.855% [at 6.97 µM]; in assay [4], -5.25% [at 6.97 µM]. The cytotoxicity in assay [3] is 1.27% [at 6.97 µM]. Further, in [5], the activity change, negative = cytotoxic was 1.05% [at 6.97 µM]. For the same molecule, the activity change in assay [8] is -2.4% [at 6.97 µM, hits give high values].

For `Cc1nccn1-c1ccc(Sc2cccc(C3(C(N)=O)CCOCC3)c2)cc1`, the Potency result in [1], in assay [2], in assay [3], in assay [4], in assay [8] and in assay [9] was “inactive” in each case. Besides, the Potency in [6] was 1.38 µM (active).

On to `COc1cc2c(cc1OC)-c1cc(=Nc3c(C)cc(C)cc3C)n(C)c(=O)n1CC2`, for which the Potency result in assay [1], in [2], in assay [3], in assay [4], in assay [5] and in [6] was “inactive” throughout. Besides, the Potency result in assay [7], in assay [8] and in assay [9] was “inactive” throughout.

Regarding `CN(C)C(=O)Nc1ccc(Oc2ccc(Cl)cc2)cc1`, the Potency result in assay [1], in assay [2], in [3], in assay [4], in assay [5] and in assay [8] was “inactive” each time. The Potency entry in assay [9] was “inactive”.

`CC(=O)Nc1ccccc1C`: the Potency entry in [1], in assay [2], in assay [3], in assay [4], in [5] and in assay [6] was “inactive” each time. For the same molecule, the Potency entry in [7], in [8] and in assay [9] was “inactive” throughout.

With `CCCCCCCCCCCCCCC[C@H](O)[C@@H](N)CO`, the Potency entry in [1] is “inactive”. The Potency was 21.3 µM (active) in [2]; 26.8 µM (active) in assay [10]; 23.9 µM (active) in assay [4]; 21.3 µM (active) in assay [6]; 23.9 µM (active) in assay [7]; 21.3 µM (active) in assay [8].

In the case of `CCCCCCOC(=O)CCCCCCCC(=O)OCCCCCC`, the Potency result in assay [1], in assay [2], in [3], in assay [4], in assay [5] and in assay [6] was “inactive” in each case. Moreover, the Potency result in assay [7], in assay [8] and in [9] was “inactive” in each case.

The values are drawn from PubChem BioAssay (Tox21).
